Sampled rows, rich in hits. Any-hit rate of the full collection: about 3%.
Nrf2 block: inhibitors of Nrf2 signaling | 2.1% of 360,000 active | Potency, µM (series often up to 46 µM), most hits filed as inhibitors | A549 ARE-Fluc reporter, luciferase luminescence, 18-24 h; also: nearly all actives have a fitted effect of over 60% in size
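Cells were seeded and rested 2 h, then exposed to compounds for 18-24 h. CellTiter-Fluor was read first as a viability measure. BugLite was added 15 min before the final luminescent read of ARE-luciferase activity in A549 cells.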
TrxR1 substrate: is turned over as a substrate by rat TrxR1. O89049. Potency, µM (titrated, usually from 114 µM). 0.01% of 390,000 active. purified TrxR1 substrate turnover, NADPH consumption readout. AID 588456; also: nearly all actives have a fitted effect of over 50% in size
Target sequence (O89049 whole entry, looked up): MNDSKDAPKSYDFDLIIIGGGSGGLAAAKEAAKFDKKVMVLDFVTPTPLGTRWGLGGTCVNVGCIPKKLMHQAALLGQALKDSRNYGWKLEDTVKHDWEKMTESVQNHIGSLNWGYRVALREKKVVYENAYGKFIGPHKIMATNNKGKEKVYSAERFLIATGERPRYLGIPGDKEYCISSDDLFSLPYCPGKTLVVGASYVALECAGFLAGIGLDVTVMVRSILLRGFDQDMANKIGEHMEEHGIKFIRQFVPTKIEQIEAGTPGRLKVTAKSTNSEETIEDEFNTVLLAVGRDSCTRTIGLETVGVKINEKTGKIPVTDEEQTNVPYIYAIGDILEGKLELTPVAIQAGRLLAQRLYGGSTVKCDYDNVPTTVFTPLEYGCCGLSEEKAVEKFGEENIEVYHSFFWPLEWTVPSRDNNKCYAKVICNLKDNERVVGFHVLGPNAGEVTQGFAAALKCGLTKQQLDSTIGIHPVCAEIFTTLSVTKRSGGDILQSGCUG
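Rat TrxR1, dispensed at 90 nM, was prereduced with 400 uM NADPH (final) for 5 min at ~22 deg C, then incubated with compound 15 min before 400 uM selenite. A first-read NADPH fluorescence drop versus no-compound background flagged substrates.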
Nrf2 ARE act: activators of Nrf2 (ARE) signaling; Potency, µM (titrated, usually from 46.1 µM), usual class: activators; AREc32 ARE-luciferase reporter (MCF7-derived line), luminescence, 24 h; 0.31% of 410,000 active; also: nearly all actives have a fitted effect of over 65% in size
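AREc32 cells carrying an ARE-driven firefly luciferase reporter were seeded at 1000 cells/well in OPTI-MEM with 5% FBS, then exposed to compound for 24 hr at 37 deg C. Luminescence was read with Steady-Glo after 30 min at RT.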
TrxR1 inh: inhibitors of rat thioredoxin reductase 1. O89049. recombinant rTrxR1, NADPH fluorescence consumption, selenite substrate. Potency, µM (series often up to 114 µM), most hits filed as inhibitors. 1% of 390,000 active; also: nearly all actives have a fitted effect of over 65% in size
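Rat TrxR1 (90 nM in the dispensed reagent) was pre-reduced with 400 uM NADPH for 5 min at room temperature, then incubated with compound for 15 min. After 400 uM selenite was added, NADPH fluorescence (Ex 340/Em 450 nm) was followed for 8 min.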
GALK inh: blocks human galactokinase activity; AID 1868; Potency, µM (doses to about 57.5 µM), actives largely listed as inhibitors; Purified GALK, Kinase-Glo residual ATP luminescence; 0.007% of 270,000 active; P51570
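ATP-depletion format; final 35 uM ATP, 100 uM D-galactose, 5 nM enzyme; pH 8.0 HEPES/Mg2+ buffer; 60 min RT; luminescence read 10 min after detection reagent.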
A549 tox: A549 cytotoxicity, counter-screen for Nrf2 inhibitors; A549 ARE-Fluc cells, CellTiter-Fluor viability, 18-24 h; Potency, µM (doses to about 46 µM), actives largely listed as inhibitors; 0.16% of 390,000 active; AID 504648
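Cytotoxicity counterscreen: CellTiter-Fluor fluorescence was measured in A549 ARE_Fluc cells after 18-24 h of compound exposure in a concentration series. The subsequent BugLite luminescent read reports ARE-luciferase activity.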
Numbers stand for hits; i = inactive; ? = inconclusive; nt = no result shown; ! = a repeat was not active; [ ] = another dose, or the depositor's remark. Calls follow the shape of the dose curve; as a rule, active = well fitted curve in the direction sought with a large enough effect; inconclusive = small, poorly fitted or top-dose-only effect, or another doubt; inactive = no such curve, though single readings can be large; an effect the other way counts as inactive or inconclusive.

SMILES | Nrf2 block | TrxR1 substrate | Nrf2 ARE act | TrxR1 inh | GALK inh | A549 tox
CCOc1cc(Cl)c(S(=O)(=O)NCCCn2ccnc2)cc1Cl | 16µM | i | i | i | i | i
CC(C)(C)n1ncc2c(=O)n(Cc3c(F)cc(Cl)cc3F)cnc21 | nt | i | nt | i | nt | nt
O=C(CSc1n[nH]c(=O)n1Cc1ccco1)Nc1ccccc1 | i | i | i | i | i | i
CC(=O)N(O)c1ccc(/C=C2\C=Cc3ccccc32)cc1 | nt | i | nt | i | nt | nt
O=[N+]([O-])c1cccc(C2Nc3cccc4cccc(c34)N2)c1 | i | i | i | 50µM | i | i
CC(C)(C)n1ncc2c(=O)n(Cc3cccc(F)c3)cnc21 | nt | i | nt | i | nt | nt
COc1ccccc1NC(=O)C1CCC(CNS(=O)(=O)c2ccc3c(c2)CC(C)N3C(C)=O)CC1 (centres undefined) | 18.4µM | i | i | i | nt | i
COc1ccc(-c2cn3c(C)c(C(=O)N4CCc5ccccc5C4)sc3n2)cc1 | 16µM | i | i | i | nt | i
O=C(NCC1CCCN1S(=O)(=O)c1cccs1)c1cccc(F)c1 (centres undefined) | 13µM | i | i | i | nt | i
COc1ccc(NC(=O)CSc2ccc3c4c(cccc24)C(=O)c2ccccc2-3)cc1 | 10.3µM | i | i | i | i | ?
CCOC(=O)c1c(C)[nH]c(C(=O)Nc2ccc(NC(C)=O)cc2)c1C | 8.2µM | i | i | i | i | i
Cc1cc(C(=O)COC(=O)c2ccc3c(c2)OCO3)c(C)n1Cc1cccs1 | ? | i | i | i | i | i
COc1ccc(CCNS(=O)(=O)c2ccc(N3CCCCS3(=O)=O)cc2)cc1OC | nt | i | i | i | nt | i
Cc1ccc(C)c(S(=O)(=O)Nc2ccccc2C(=O)Nc2ccccc2N2CCOCC2)c1 | 23µM | i | i | i | i | i
CCOc1ccc(NC(=O)c2nc(SCc3ccccc3F)ncc2Cl)cc1 | nt | i | nt | i | nt | nt
CC(CCc1ccccc1)NC(=O)CNC(=S)N(Cc1cccs1)C1CCCC1 (centres undefined) | 15µM | i | i | i | i | ?
CCOC(=O)C1(C)C(C(=O)OC)=C(c2ccc(OC)cc2)c2ccccc2N1C(=O)OC (centres undefined) | i | i | i | 39.8µM | nt | i
COCCCNC(=O)c1nn(C)c2c1CS(=O)(=O)c1ccccc1-2 | i | i[11.4 µM] | i | i | nt | i
COc1ccc(NC(=O)COc2ccccc2Cc2ccccc2)cc1S(N)(=O)=O | 13µM | i[0.0914 µM] | i | i | i | ?
O=C(CSc1n[nH]c(=O)n1C1CC1)Nc1cc(Cl)ccc1Oc1ccccc1 | 18µM | i | i | i | i | ?
O=C(N/N=C/C(Cl)=C\c1ccccc1)c1cccs1 | ? | i | 11µM | ? | i | i
CCCN(C(=O)c1ccco1)c1nnc(-c2cccc(C)c2)s1 | ? | i | 10µM | i | i | i
O=C(CSc1cccc[n+]1[O-])N1CCc2ccccc21 | i | i | i | i | nt | i
NC(=S)NN=C1c2ccccc2-c2c(F)c(F)c(F)c(F)c21 | i | i | ? | 56.2µM | nt | i
Cc1nn(C)cc1C(C)NC(=O)c1cc(COc2cccc3cnccc23)on1 (centres undefined) | 10.3µM | i | i | i | i | i
SMILES | Nrf2 block | TrxR1 substrate | Nrf2 ARE act | TrxR1 inh | GALK inh | A549 tox
O=C(CSc1nnc(-c2ccc(C(F)(F)F)cn2)o1)Nc1cccc(Cl)c1 | i | i | i | i | i | i
CNc1nc(C#N)nc(Nc2ccccc2)n1 | i | nt | nt | nt | nt | i
Cc1ccc(CNC(=O)CCCOc2cc(=O)n(C)c3ccccc23)o1 | i | i | i | 39.8µM | i | i
CC(C)(C)C(=O)Nc1ccc(-c2csnn2)cc1 | i | i | i | i | nt | i
Cc1nn(CC(=O)NCc2cccc(F)c2)c(=O)c2c(C)n(-c3ccc(Cl)cc3)nc12 | nt | i | i | i | nt | i
COc1ccc(C2Nc3ccccc3C(=O)N2Cc2cccc3ccccc23)cc1COc1ccc(NC(C)=O)cc1 (centres undefined) | ? | nt | nt | nt | nt | i
COc1ccc(/C=C2\N=C(C)OC2=O)cc1OC | i | i | i | 40µM | i | i
CCOc1ccccc1N(C)C(=O)c1ccc2c(=O)n3c(nc2c1)CCCCC3 | i | i | i | i | i | i
Cc1ccccc1N(CC(=O)N/N=C/c1ccc(Cl)cc1)C(=O)c1ccccc1 | 21µM | i | i | i | i | ?
CCSc1nn(CC(=O)Nc2ccc(C(=O)OC)cc2)c(N)c1S(=O)(=O)c1ccc(C)cc1 | 23.1µM | i | i | i | nt | i
COCCNC(=O)CN1CCN(S(=O)(=O)c2ccc3c(c2)CCCC3)CC1 | i | i | i | i | nt | i
COc1ccc(Oc2nnc(-c3ccc(C)cc3)c3ccccc23)cc1 | i | i | i | i | i | i
CN1CCOc2cc(S(=O)(=O)Nc3ccc(F)cc3)ccc21 | nt | i | i | i | i | i
CCc1c(C)nc2nc(-c3ccccc3)nn2c1NCc1ccc(C)cc1 | 18µM | i | i | i | nt | i
N#Cc1nccnc1S(=O)(=O)c1cccs1 | i | i | ? | 0.32µM | nt | i
Cc1cc(C)c(C)c(S(=O)(=O)N2CCN(S(=O)(=O)c3ccc4c(c3)OCCO4)CC2)c1C | i | nt | nt | nt | nt | i
Cc1ccc(C)c(N2CCN(C(=O)CCCOc3cc(=O)n(C)c4ccccc34)CC2)c1 | 23.1µM | i | i | i | i | ?
NC(=O)N=Nc1c2[nH]c3ccccc3nc-2c2ccccc12 | 10.3µM | i | i | i | i | ?
Cc1ccc2oc(C(=O)Nc3ccc(S(=O)(=O)N4CCCC(C)C4)cc3)cc(=O)c2c1 (centres undefined) | ? | i | i | i | nt | i
COc1ccccc1NS(=O)(=O)c1ccc2oc(SC)nc2c1 | 21µM | i | i | i | i | i
CCOC(=O)C1CCCN(S(=O)(=O)c2cc(-c3cc(C)no3)ccc2C)C1 (centres undefined) | ? | i | i | i | nt | i
Cc1ccc(C(=O)C2CCN(C(=O)c3ccc(C)cc3)CC2)cc1 | 23.1µM | i | i | i | i | i
CC(C)(C)OC(=O)NCCCCCc1cn([C@@H](CO)C(=O)NCCCCCCCCCCC(=O)N2CCN(C(=O)OC(C)(C)C)CC2)nn1 | 7.3µM | i | i | i | nt | ?
O=C(Nc1ccccc1O)c1cccc(NC(=O)c2ccco2)c1 | i | i | 7.94µM | i | i | i
O=[N+]([O-])c1cc(S(=O)(=O)NCCN2CCOCC2)ccc1Sc1nnnn1-c1ccccc1 | ? | i | ? | 20µM | i | i
O=C(/C=C/c1ccc(S(=O)(=O)N2CCOCC2)cc1)Nc1cc(F)ccc1F | i | i | i | i | nt | i
